Active and inactive are the calls of the source. Where a call stands in place of a potency, no number is given. Calls follow the shape of the dose curve; as a rule, active = well fitted cell-killing curve with a large enough effect; inconclusive = small, poorly fitted or top-dose-only effect, or effect the other way; inactive = flat fitted curve, though single readings scatter.
Assay: MultiTox-Fluor Cytotoxicity Assay - LYMP1-003 - Dead Cells (AID 961); also: nearly all actives have a fitted effect of over 70% in size
Details: LYMP1-003 lymphoblastoid cells, dead-cell protease fluorescence; series mostly up to 92.2 µM
Source text: NIH Chemical Genomics Center [NCGC]
NIH Molecular Libraries Screening Centers Network [MLSCN]
National Institutes of Environmental Health Sciences [NIEHS]
National Toxicology Program [NTP]
We have developed a 1536-well cell-based assay for quantitative high throughput screening (qHTS) against a number of cell lines to determine in vitro cytotoxicity of small molecules. This particular assay uses a human lymphoblastoid cell line (LYMP1-003) purchased from Coriell Institute.
NCGC Assay Protocol Summary:
The MultiTox-Fluor Cytotoxicity Assay (Promega) is a homogeneous method to simultaneously measure the relative number of live and dead cells in culture by detecting changes in cell membrane integrity. There are two fluorogenic peptide substrates in the assay reagent. Viable cells are determined when the cell-permeant substrate (GF-AFC) enters the cell and is cleaved by protease from live cells resulting in liberated fluorophore. This live-cell protease activity restricted to viable cells is proportional to cell number. The dead cells are determined by using fluorogenic cell-impermeant peptide substrate (bis-AAF-R110) which cleaved by dead cell proteases leaking from damaged cell membrane.
Using the MultiTox-Fluor Cytotoxicity Assay, the relative number of dead cells was measured in the lymphoblastoid cell line with complete culture medium following compound treatment for 16 hours. The assay was performed in opaque black Kalypsys 1536-well plates. In the screen, tetraoctylammonium bromide was used as positive control. Library compounds were measured for their ability to cause acute toxicity in the cell line, as reflected by an increase in dead cell protease activity, in a concentration-dependent manner. Data were normalized to the controls for basal activity (DMSO only) and 100% stimulation (15 uM tetraoctylammonium bromide). AC50 values were determined from concentration-response data modeled with the standard Hill equation.
qHTS protocol for MultiTox-Fluor Cytotoxicity assay
[Step] [Parameter] [Value] [Description]
1. Reagent; 5 uL; 2500 lymphoblastoid cells/well
2. Time; 5 hr; 37 C incubation
4. Controls; 23 nL; Tetraoctylammonium bromide 6.4pM to 92 uM
5. Time; 16 hr; 37 C incubation
6. Reagent; 5 uL; MuliTox-Fluor Assay reagent
7. Time; 60 min; Room Temperature
8. Detection; dead-cell fluorescence (Ex/Em=485/520); EnVision plate reader
Keywords: cytotoxicity, lymphoblastoid cell line, fluorescence, NTPHTS, NTPHTS_NCGC, NIEHS, EPA, DSSTox, MLSMR, MLSCN, NIH Roadmap, qHTS, NCGC
With `CCc1ccc(C(c2ccc(CC)cc2)C(Cl)Cl)cc1` the Potency was “inactive”.
With `O=[N+]([O-])c1ccc(F)cc1F` the Potency was “inactive”.
In the case of `CC(C)S`, the Potency is reported as “inactive”.
With `Nc1ccccc1O` the Potency was 10 µM (active).
In the case of `Cc1ccc(S(N)(=O)=O)cc1`, the Potency is reported as “inactive”.
With `Cc1c(C(=O)O)c(O)cc2c1C(=O)c1c(O)c([C@H]3O[C@H](CO)[C@@H](O)[C@H](O)[C@H]3O)c(O)c(O)c1C2=O` the Potency was “inactive”.
In the case of `CCCC(=O)OC(=O)CCC`, the Potency is reported as “inactive”.
For `CCNC(=S)NCC`, the Potency was “inactive”.
For `Nc1cc([N+](=O)[O-])ccc1O`, the Potency was “inactive”.
For `c1ccc(CSCc2ccccc2)cc1`, the Potency was “inactive”.
With `CC(C)OCC1CO1` (stereo not given) the Potency was “inactive”.
With `Cc1c(N)cccc1Cl` the Potency was “inactive”.
With `C=CC(=O)OCCCCCCOC(=O)C=C` the Potency was 31.6 µM (active).
In the case of `OCC(CBr)(CBr)CBr`, the Potency is reported as “inactive”.
With `O=C(Cl)c1ccc([N+](=O)[O-])cc1` the Potency was “inactive”.
For `S=C(NC1CCCCC1)NC1CCCCC1`, the Potency was “inactive”.
With `CCCCCCCC/C=C\CCCCCCCC(=O)N(CCO)CCO` the Potency was “inactive”.
For `O=[N+]([O-])c1cccc(I)c1`, the Potency was “inactive”.
For `C[Si](C)(C)Cl`, the Potency was “inactive”.
In the case of `C=Cc1cccc(C)c1`, the Potency is reported as “inactive”.
For `O=C(O)/C=C/c1ccc(/C=C/C(=O)O)cc1`, the Potency was “inactive”.
With `Nc1ccc(N=Nc2ccccc2)c(N)c1` the Potency was “inactive”.
In the case of `CCCCCCCCOc1ccc(C(=O)O)cc1`, the Potency is reported as “inactive”.
For `O=[N+]([O-])c1cc(Cl)c(Cl)c(Cl)c1Cl`, the Potency was 50.1 µM (active).
For `C1CCCNCC1`, the Potency was “inactive”.
For `OC1CCCCC1`, the Potency was “inactive”.
For `Brc1cc(Oc2cc(Br)c(Br)c(Br)c2Br)c(Br)c(Br)c1Br`, the Potency was “inactive”.
For `C/C(Cl)=C/CCl`, the Potency was “inactive”.
With `COc1ccc(C(=O)Nc2ccccc2)cc1[N+](=O)[O-]` the Potency was “inactive”.
In the case of `Cc1c2ccccc2c(C)c2c1ccc1ccccc12`, the Potency is reported as 39.8 µM (active).
In the case of `CN(C)c1ccc(C(=N)c2ccc(N(C)C)cc2)cc1`, the Potency is reported as 50.1 µM (active).
In the case of `C=C1CC[C@H](O)C/C1=C/C=C1\CCC[C@]2(C)[C@@H]([C@H](C)CCCC(C)C)CC[C@@H]12`, the Potency is reported as 39.8 µM (active).
With `Nc1ccc(-c2ccc(N)c(O)c2)cc1O` the Potency was “inactive”.
With `CN(C)c1ccc(Cc2ccc(N(C)C)cc2)cc1` the Potency was “inactive”.
For `c1ccc(SCCSc2ccccc2)cc1`, the Potency was “inactive”.
For `CCN(CC)c1ccc(N)cc1`, the Potency was “inactive”.
For `CCCCNCC`, the Potency was “inactive”.
With `C/C=C1/C(=O)C[C@H]2[C@@H]3CCC4=CC(=O)CC[C@]4(C)[C@H]3CC[C@]12C` the Potency was 50.1 µM (active).
For `CCCCOC(=O)COc1ccc(Cl)cc1Cl`, the Potency was “inactive”.
In the case of `Cc1ccc(O)c(N)c1`, the Potency is reported as “inactive”.

Reference: PubChem BioAssay (NCATS)
Potency is read from the fitted curve at half-maximal effect.
